# Measured values published in PubChem BioAssay (NCI).
# The panel holds about 79,000 compounds, 15% with a hit somewhere; the sample as a whole holds those more often. Values without a mark were called inactive. The source made the active and inactive calls. Cut-off read from the data, not from the text of the source: active = growth inhibition above about 70%; inactive = the rest.
# Experiments:
# [1] = NCI Yeast Anticancer Drug Screen. Data for the rad52 strain (AID 147);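 note: 0% = growth of vehicle-treated control cultures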; details: S. cerevisiae rad52 mutant growth inhibition, stronger effect = higher value
# Outline: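 Compounds are applied to a genetically defined yeast strain lacking normal DNA damage repair, and inhibition of growth is expressed relative to cultures given vehicle only.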
# [2] = NCI Yeast Anticancer Drug Screen. Data for the wt1 strain (AID 149);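 note: 0% = growth of vehicle-treated wt1 cultures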; details: S. cerevisiae wt1 strain (SPY 50644) growth inhibition, stronger effect = higher value
# Outline: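 Using yeast strain wt1, compound-induced growth inhibition was determined against vehicle-treated cultures.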
# [3] = NCI Yeast Anticancer Drug Screen. Data for the rad50EPP+ strain (AID 151);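 note: 0% = growth of vehicle-treated control cultures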; details: S. cerevisiae rad50 mutant strain, stronger effect = higher value
# Outline: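 Compounds were applied to the rad50EPP+ yeast strain, which bears a defined DNA repair alteration, and growth inhibition was determined relative to vehicle-treated cultures.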
# [4] = NCI Yeast Anticancer Drug Screen. Data for the mgt1 strain (AID 153); details: S. cerevisiae mgt1 mutant growth inhibition, stronger effect = higher value
# Outline: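 Strain: mgt1 yeast, one of a set carrying defined DNA damage repair or cell cycle control alterations. Compound-treated growth compared with vehicle.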
# [5] = NCI Yeast Anticancer Drug Screen. Data for the rad50 strain (AID 155);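 note: 0% = growth of vehicle-only cultures of the same strain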; details: S. cerevisiae rad50 strain growth inhibition, stronger effect = higher value
# Outline: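 Relative growth inhibition (compound vs vehicle) was measured in yeast with a defined repair-gene alteration.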
# [6] = NCI Yeast Anticancer Drug Screen. Data for the mec2-1 strain (AID 157); details: S. cerevisiae mec2-1 strain, stronger effect = higher value
# Outline: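 Strain: mec2-1 (DNA repair/cell cycle alteration). Compound exposure, then growth measured; inhibition expressed relative to vehicle.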
# [7] = NCI Yeast Anticancer Drug Screen. Data for the rad14 strain (AID 159);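 note: 0% = growth of vehicle-treated control cultures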; details: S. cerevisiae rad14 strain growth inhibition, stronger effect = higher value
# Outline: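 Screen for anticancer potential: a yeast strain altered in DNA damage repair is grown with compound, and reduced growth is quantified against vehicle controls.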
# [8] = NCI Yeast Anticancer Drug Screen. Data for the sgs1 mgt1 strain (AID 161);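 note: 0% = growth of cultures given vehicle only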; details: S. cerevisiae sgs1 mgt1 strain, stronger effect = higher value
# Outline: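 Read-out: growth inhibition vs vehicle controls. Cells: mutant yeast strain deficient in DNA damage repair.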
# [9] = NCI Yeast Anticancer Drug Screen. Data for the CLN2oe strain (AID 163);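 note: 0% = growth of vehicle-only control cultures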; details: S. cerevisiae CLN2oe strain, stronger effect = higher value
# Outline: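 Growth of a genetically modified yeast strain is measured after compound exposure and compared with cultures given vehicle alone.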
# [10] = NCI Yeast Anticancer Drug Screen. Data for the cln2 rad14 strain (AID 165);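 note: 0% = growth equal to vehicle treated cultures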; details: S. cerevisiae cln2 rad14 strain, stronger effect = higher value
# Outline: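 Compounds are applied to the cln2 rad14 yeast strain, and growth is then compared with that of vehicle-treated cultures to give inhibition.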
# [11] = NCI Yeast Anticancer Drug Screen. Data for the bub3 strain (AID 167); details: S. cerevisiae bub3 mutant strain, stronger effect = higher value
# Outline: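 Screening used yeast with an engineered genetic alteration affecting cell cycle control. Compound-exposed cultures were compared with vehicle cultures, and reduced growth was taken as inhibition.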
# [12] = NCI Yeast Anticancer Drug Screen. Data for the wt2 strain (AID 169);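 note: 0% = growth of vehicle-treated yeast cultures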; details: S. cerevisiae wt2 strain growth inhibition, stronger effect = higher value
# Outline: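 This strain belongs to a panel of yeast strains with defined genetic alterations in DNA damage repair or cell cycle control. Compounds are applied, and growth inhibition is measured against vehicle-treated cultures.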
# [13] = NCI Yeast Anticancer Drug Screen. Data for the mlh1 strain (AID 171);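 note: 0% = growth of vehicle-treated control cultures of the same strain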; details: S. cerevisiae mlh1 strain growth inhibition, stronger effect = higher value
# Outline: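 Growth of the mutant yeast strain after compound exposure, expressed as inhibition relative to vehicle-only controls.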
# [14] = NCI Yeast Anticancer Drug Screen. Data for the sgs1 strain (AID 173);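 note: 0% = growth of vehicle-only control cultures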; details: S. cerevisiae sgs1 mutant, stronger effect = higher value
# Outline: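 Growth of a yeast strain bearing a defined genetic alteration is measured after compound treatment. Inhibition is expressed relative to vehicle-only controls.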
# [15] = NCI Yeast Anticancer Drug Screen. Data for the mlh1 rad18 strain (AID 175); details: S. cerevisiae mlh1 rad18 strain growth inhibition, stronger effect = higher value
# Outline: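 Read-out is yeast growth inhibition, calculated against vehicle-only controls. The compound was applied to a strain engineered with DNA damage repair alterations.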
# [16] = NCI Yeast Anticancer Drug Screen. Data for the rad18 strain (AID 177); details: S. cerevisiae rad18 mutant growth inhibition, stronger effect = higher value
# Outline: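 Growth of the mutant yeast strain after compound exposure, normalised to vehicle-only cultures.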
# [17] = at 5.0 µM (retest, dose inferred, filed as 0.5)
# [18] = at 50.0 µM (retest, dose inferred, filed as 5.0)
smiles,measurement,setting,value
CNC1C(OC2C(OC3C(O)C(O)C(N=C(N)N)C(O)C3N=C(N)N)OC(C)C2(O)CO)OC(CO)C(O)C1O (stereo unspecified),growth inhibition,[1]; at 1.2 µM,-3%
same,growth inhibition,[1]; at 3.7 µM,1%
same,growth inhibition,[1]; at 11.0 µM,2%
same,growth inhibition,[1]; at 33.0 µM,28%
same,growth inhibition,[1]; at 100.0 µM,-7%
same,growth inhibition,[2]; at 1.2 µM,4%
same,growth inhibition,[2]; at 3.7 µM,-4%
same,growth inhibition,[2]; at 11.0 µM,-4%
same,growth inhibition,[2]; at 33.0 µM,10%
same,growth inhibition,[2]; at 100.0 µM,-4%
same,growth inhibition,[3]; at 1.2 µM,-2%
same,growth inhibition,[3]; at 3.7 µM,4%
same,growth inhibition,[3]; at 11.0 µM,-2%
same,growth inhibition,[3]; at 33.0 µM,-3%
same,growth inhibition,[3]; at 100.0 µM,-10%
same,growth inhibition,[4]; at 1.2 µM,0%
same,growth inhibition,[4]; at 3.7 µM,7%
same,growth inhibition,[4]; at 11.0 µM,-6%
same,growth inhibition,[4]; at 33.0 µM,17%
same,growth inhibition,[4]; at 100.0 µM,-9%
same,growth inhibition,[5]; at 1.2 µM,-2%
same,growth inhibition,[5]; at 3.7 µM,7%
same,growth inhibition,[5]; [17],-19%
same,growth inhibition,[5]; at 11.0 µM,4%
same,growth inhibition,[5]; at 33.0 µM,31%
same,growth inhibition,[5]; [18],-6%
same,growth inhibition,[5]; at 50.0 µM,91.3% (active)
same,growth inhibition,[5]; at 100.0 µM,-11%
same,growth inhibition,[6]; at 1.2 µM,-2%
same,growth inhibition,[6]; at 3.7 µM,-1%
same,growth inhibition,[6]; [17],-15%
same,growth inhibition,[6]; at 11.0 µM,-3%
same,growth inhibition,[6]; at 33.0 µM,10%
same,growth inhibition,[6]; [18],19%
same,growth inhibition,[6]; at 50.0 µM,93.5% (active)
same,growth inhibition,[6]; at 100.0 µM,-3%
same,growth inhibition,[7]; at 1.2 µM,-2%
same,growth inhibition,[7]; at 3.7 µM,4%
same,growth inhibition,[7]; at 11.0 µM,-2%
same,growth inhibition,[7]; at 33.0 µM,32%
same,growth inhibition,[7]; at 100.0 µM,-9%
same,growth inhibition,[8]; [17],19%
same,growth inhibition,[8]; [18],-6%
same,growth inhibition,[8]; at 50.0 µM,91.8% (active)
same,growth inhibition,[9]; at 1.2 µM,-7%
same,growth inhibition,[9]; at 3.7 µM,-6%
same,growth inhibition,[9]; at 11.0 µM,-2%
same,growth inhibition,[9]; at 33.0 µM,16%
same,growth inhibition,[9]; at 100.0 µM,-12%
same,growth inhibition,[10]; [17],11%
same,growth inhibition,[10]; [18],59%
same,growth inhibition,[10]; at 50.0 µM,81.8% (active)
same,growth inhibition,[11]; at 1.2 µM,-2%
same,growth inhibition,[11]; at 3.7 µM,-1%
same,growth inhibition,[11]; [17],5%
same,growth inhibition,[11]; at 11.0 µM,12%
same,growth inhibition,[11]; at 33.0 µM,45%
same,growth inhibition,[11]; [18],2%
same,growth inhibition,[11]; at 50.0 µM,93.5% (active)
same,growth inhibition,[11]; at 100.0 µM,-9%
same,growth inhibition,[12]; at 1.2 µM,-3%
same,growth inhibition,[12]; at 3.7 µM,0%
same,growth inhibition,[12]; at 11.0 µM,-1%
same,growth inhibition,[12]; at 33.0 µM,34%
same,growth inhibition,[12]; at 100.0 µM,-6%
same,growth inhibition,[13]; at 1.2 µM,-2%
same,growth inhibition,[13]; at 3.7 µM,-4%
same,growth inhibition,[13]; at 11.0 µM,2%
same,growth inhibition,[13]; at 33.0 µM,11%
same,growth inhibition,[13]; at 100.0 µM,10%
same,growth inhibition,[14]; at 1.2 µM,-1%
same,growth inhibition,[14]; at 3.7 µM,1%
same,growth inhibition,[14]; at 11.0 µM,2%
same,growth inhibition,[14]; at 33.0 µM,35%
same,growth inhibition,[14]; at 100.0 µM,46%
same,growth inhibition,[15]; [17],12%
same,growth inhibition,[15]; [18],7%
same,growth inhibition,[15]; at 50.0 µM,93.1% (active)
same,growth inhibition,[16]; at 1.2 µM,1%
same,growth inhibition,[16]; at 3.7 µM,10%
same,growth inhibition,[16]; at 11.0 µM,5%
same,growth inhibition,[16]; at 33.0 µM,35%
same,growth inhibition,[16]; at 100.0 µM,-12%
COc1ccc2c(c1)C(=O)c1ccccc1C2,growth inhibition,[1]; at 1.2 µM,3%
same,growth inhibition,[1]; at 3.7 µM,9%
same,growth inhibition,[1]; at 11.0 µM,20%
same,growth inhibition,[1]; at 33.0 µM,35%
same,growth inhibition,[1]; at 100.0 µM,34%
same,growth inhibition,[2]; at 1.2 µM,2%
same,growth inhibition,[2]; at 3.7 µM,1%
same,growth inhibition,[2]; at 11.0 µM,5%
same,growth inhibition,[2]; at 33.0 µM,6%
same,growth inhibition,[2]; at 100.0 µM,4%
same,growth inhibition,[3]; at 1.2 µM,3%
same,growth inhibition,[3]; at 3.7 µM,10%
same,growth inhibition,[3]; at 11.0 µM,24%
same,growth inhibition,[3]; at 33.0 µM,42%
same,growth inhibition,[3]; at 100.0 µM,46%
same,growth inhibition,[4]; at 1.2 µM,-4%
same,growth inhibition,[4]; at 3.7 µM,2%
same,growth inhibition,[4]; at 11.0 µM,5%
same,growth inhibition,[4]; at 33.0 µM,7%
same,growth inhibition,[4]; at 100.0 µM,10%
same,growth inhibition,[5]; at 1.2 µM,3%
same,growth inhibition,[5]; at 3.7 µM,18%
same,growth inhibition,[5]; [17],-23%
same,growth inhibition,[5]; at 11.0 µM,31%
same,growth inhibition,[5]; at 33.0 µM,48%
same,growth inhibition,[5]; [18],30%
same,growth inhibition,[5]; at 50.0 µM,7%
same,growth inhibition,[5]; at 100.0 µM,35%
same,growth inhibition,[6]; at 1.2 µM,-1%
same,growth inhibition,[6]; at 3.7 µM,5%
same,growth inhibition,[6]; [17],-4%
same,growth inhibition,[6]; at 11.0 µM,-1%
same,growth inhibition,[6]; at 33.0 µM,6%
same,growth inhibition,[6]; [18],23%
same,growth inhibition,[6]; at 50.0 µM,24.4%
same,growth inhibition,[6]; at 100.0 µM,6%
same,growth inhibition,[7]; at 1.2 µM,1%
same,growth inhibition,[7]; at 3.7 µM,6%
same,growth inhibition,[7]; at 11.0 µM,8%
same,growth inhibition,[7]; at 33.0 µM,6%
same,growth inhibition,[7]; at 100.0 µM,7%
same,growth inhibition,[8]; [17],19%
same,growth inhibition,[8]; [18],0%
same,growth inhibition,[8]; at 50.0 µM,-5.05%
same,growth inhibition,[9]; at 1.2 µM,-3%
same,growth inhibition,[9]; at 3.7 µM,-1%
same,growth inhibition,[9]; at 11.0 µM,0%
same,growth inhibition,[9]; at 33.0 µM,9%
same,growth inhibition,[9]; at 100.0 µM,4%
same,growth inhibition,[10]; [17],-18%
same,growth inhibition,[10]; [18],4%
same,growth inhibition,[10]; at 50.0 µM,-19.8%
same,growth inhibition,[11]; at 1.2 µM,42%
same,growth inhibition,[11]; at 3.7 µM,67%
same,growth inhibition,[11]; [17],65%
same,growth inhibition,[11]; at 11.0 µM,74% (active)
same,growth inhibition,[11]; at 33.0 µM,82% (active)
same,growth inhibition,[11]; [18],85% (active)
same,growth inhibition,[11]; at 50.0 µM,75% (active)
same,growth inhibition,[11]; at 100.0 µM,80% (active)
same,growth inhibition,[12]; at 1.2 µM,-1%
same,growth inhibition,[12]; at 3.7 µM,3%
same,growth inhibition,[12]; at 11.0 µM,6%
same,growth inhibition,[12]; at 33.0 µM,7%
same,growth inhibition,[12]; at 100.0 µM,7%
same,growth inhibition,[13]; at 1.2 µM,1%
same,growth inhibition,[13]; at 3.7 µM,-1%
same,growth inhibition,[13]; at 11.0 µM,4%
same,growth inhibition,[13]; at 33.0 µM,11%
same,growth inhibition,[13]; at 100.0 µM,28%
same,growth inhibition,[14]; at 1.2 µM,-3%
same,growth inhibition,[14]; at 3.7 µM,-4%
same,growth inhibition,[14]; at 11.0 µM,0%
same,growth inhibition,[14]; at 33.0 µM,0%
same,growth inhibition,[14]; at 100.0 µM,1%
same,growth inhibition,[15]; [17],2%
same,growth inhibition,[15]; [18],31%
same,growth inhibition,[15]; at 50.0 µM,15.6%
same,growth inhibition,[16]; at 1.2 µM,-2%
same,growth inhibition,[16]; at 3.7 µM,-1%
same,growth inhibition,[16]; at 11.0 µM,6%
same,growth inhibition,[16]; at 33.0 µM,7%
same,growth inhibition,[16]; at 100.0 µM,-6%
